Measured values reported in PubChem BioAssay AID488857 (Sanford-Burnham Center for Chemical Genomics, 2010).
The whole screen tested about 1,400 compounds, of which about 560 (40%) were called active.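 The calls were made as follows: active = mean inhibition over duplicate tests at 10 µM above 50%; inactive = the rest.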 So high a share suggests a set chosen from earlier hits. This is one part of the list.

Test: ASC/caspase-1 reporter retest in S. cerevisiae at one dose, specificity check for NALP1 project (AID 488857)
Details: S. cerevisiae ASC/Caspase-1, beta-galactosidase luminescence, 24 h; at 10 µM; active compounds read high

inhibition, active:
O=C(NC(Nc1nc2ccc([N+](=O)[O-])cc2s1)(C(F)(F)F)C(F)(F)F)c1ccccc1Cl 100%
C=CCSc1nsc(NC(=O)Nc2ccc(F)cc2)n1 98.9%
Cc1cc(NC(=O)/C=C/c2ccccc2Cl)no1 51.1%
O=[N+]([O-])c1cc(C(F)(F)F)ccc1NCCc1c[nH]c2ccc(O)cc12 70.5%
CSc1cc(N2CCOCC2)nc(-c2ccccc2Cl)n1 74.1%
CCC(C(=O)OC)n1cnc2scc(-c3ccc(C)c(C)c3)c2c1=O (stereo not drawn) 98.5%
CCOC(=O)c1c(-c2ccccc2)nc2ccccn12 99.1%
O=C(Nc1cc(Cl)ccc1-n1cncn1)c1ccc([N+](=O)[O-])s1 92%
CC1(C)CCSC(/C=C/c2ccccc2)=N1 92%
COc1ccc(/C=C2\COc3ccccc3C2=O)cc1OC 81.6%
CCN(CC)c1ccc(N=Cc2ccc([N+](=O)[O-])o2)cc1 69.8%
O=C(CSCc1cccc(Cl)c1)Nc1ccccc1-c1ccccc1 62.6%
CC1CCCN(c2nc(NCc3ccco3)nc(N)c2[N+](=O)[O-])C1 (stereo not drawn) 62%
COc1ccc2[nH]c3c(C)c4ccncc4c(C)c3c2c1 98.8%
Cc1c(NC(=O)c2cc3c(s2)-c2ccccc2OC3)cccc1[N+](=O)[O-] 72%
O=C(Nc1ccc2c(c1)CCC2)c1ccccc1 71.7%
O=C(Nc1cccc(N=Cc2cc(Br)cc(Br)c2O)c1)c1ccco1 57%
O=C(N/N=C/c1cc(Cl)ccc1O)c1ccc(Br)cc1 54.1%
CCOc1ccc(C(=O)C(CCC(CN(C)C)C(=O)c2ccc(OCC)cc2)CN(C)C)cc1 (stereo not drawn) 63.5%
C/C(=N\NC(=O)c1csc(C)c1C)c1ccc(Cl)s1 59.2%
N/C(Cc1ccc([N+](=O)[O-])cc1)=N\OC(=O)c1ccccc1Br 71%
O=[N+]([O-])c1ccc2nc(-c3ccccn3)[nH]c2c1 70%
CCCCOC(=O)Oc1ccc2c(=O)c(Oc3cc(C)cc(C)c3)coc2c1 54.9%
CN1CCc2cccc3c2[C@H]1Cc1ccc(O)c(O)c1-3 50.5%
COC(=O)Cn1nc(-c2ccccc2)c2ccccc21 99.4%
CCN1/C(=C\c2ccc3ccccc3[n+]2CC)Sc2cc(C)ccc21 100%
O=C(Nc1ccc(Cl)c(Cl)c1)Oc1ccc(NC(=O)c2ccco2)cc1 54.6%
Cc1cc(C)cc(N2C(=O)CC(Sc3ncn[nH]3)C2=O)c1 (stereo not drawn) 63.5%
Cc1ccccc1Cn1c(=N)n(CC(=O)c2ccc([N+](=O)[O-])cc2)c2ccccc21 53.6%
CS/C(=N\S(=O)(=O)c1cccs1)Nc1ccc(Br)cc1F 68.3%
CSc1ccc(/C=C/C(=O)c2ccc(NC(C)=O)cc2)cc1 75.5%
Oc1c(Cl)cc(Cl)c(Cl)c1Cc1c(O)c(Cl)cc(Cl)c1Cl 98.4%
COC(=O)c1ccccc1NC(=O)C1CCCN(S(=O)(=O)c2ccc(OC)cc2)C1 (stereo not drawn) 76.4%
CCOC(=O)N/N=C/c1ccc(N(CC)CC)cc1O 72.5%
O=C(CSCc1cnn(-c2ccccc2)c1-n1cccc1)NCc1ccc2c(c1)OCO2 57.3%
CC(C)(C)n1nc(-c2ccc(F)cc2)c2c(N)ncnc21 97.5%
COc1cccc(-c2nn(C)c3sc(C(=O)N4CCOCC4)cc23)c1 51.4%
CCN(CCO)Cc1csc2ccc(Br)cc12 55.5%
Cc1ccc(-c2csc(NC(=O)c3ccc(F)cc3)c2C(=O)O)cc1 93.8%

inhibition, inactive:
COC(=O)c1ccc(/C=C(\C#N)C(=O)NC(C)c2ccccc2)cc1 (stereo not drawn) 43.5%
CCOc1cc(-c2c(C)c(C)nc(N)c2C#N)ccc1O 49.5%
CCCCN(C)C(=O)c1nc2ccccn2c1CNCCCn1ncc2ccccc21 33.2%
Cc1ccc(F)cc1NCC(=O)Nc1ccc(Br)cc1 41.2%
CCCCCCC1CCC(C(=O)Nn2c(C)nc3ccccc3c2=O)CC1 (stereo not drawn) 49%
Cc1cccc(/C(N)=N/OC(=O)c2ccc(Cl)cc2Cl)c1 32.9%
CC(C)(C)C1=CC(=O)C(=O)C(C(C)(C)C)=C1 12.5%
Clc1ccc2c(N/N=C/c3ccccc3Br)ccnc2c1 31.4%
CCCc1cc(C(=O)Nc2c(C)n(C)n(-c3ccccc3)c2=O)no1 16.9%
Cc1cc2ccccc2n1CCNCc1c(C(=O)N2CCOCC2)nc2ccccn12 21.8%
O=C(NCCCN1CCc2ccccc2C1)Nc1ccc(Br)cc1 43.3%
CC(/C=N/NC(=O)CSc1ccccn1)=C\c1ccc(C(C)C)cc1 39%
Cn1nc(NC(=O)C(C)(C)C)c2c(F)cccc21 23.4%
CCOC(=O)c1cc(-c2ccccc2)n(CCC(=O)N2CCN(c3ccccn3)CC2)c1C 32.7%
C=CCc1cccc(/C=N/c2nc3ccccc3n2CC)c1O 31.1%
COc1cc(C2SCC(=O)N2CCCN(C)C)cc(OC)c1OC (stereo not drawn) 23.1%
CN(C)Cc1ccccc1Sc1ccccc1Br 49%
CCCCC(C(=O)NC1CCCC1)N(Cc1ccco1)C(=O)Cn1nnc(-c2ccc(F)cc2)n1 (stereo not drawn) 31.1%
CCOC(=O)c1cc(-c2ccc(OC)cc2)nc2c1c(C)nn2CCC#N 49.6%
Cc1c(Cl)c([N+](=O)[O-])nn1Cc1ccc(C(=O)N/N=C\c2ccccn2)o1 31.1%
Cc1c(N)c(C(C)(C)C)cc(C(C)(C)C)c1[N+](=O)[O-] 35.1%
Cc1ccc(C(=O)NCc2ccco2)cc1S(=O)(=O)Nc1cccc(Cl)c1 38.6%
O=C(Nc1ccc(Cl)c(Cl)c1)c1ccncc1 44.9%
COC(=O)c1sccc1N/N=C(\C)c1ccc(F)c(Cl)c1 36%
O=c1cc(-c2ccccc2)[nH]c2nc3ccccc3n12 44.1%
O=C(/C=C/Sc1ccccc1)c1ccc(Cl)cc1 44.6%
COC(=O)/C=C\C(=O)Nc1cccc([N+](=O)[O-])c1 42.8%
Cc1ccc(CN2CCN(/N=C/c3cccs3)CC2)cc1 28.2%
O=C(NCCN1C(=O)S/C(=C\c2cccnc2)C1=O)c1cccc(OC(F)F)c1 45.1%
COc1ccccc1N1C(=O)C2CCC(c3ccccc3)CC2C1=O (stereo not drawn) 27.9%
NC(=NCCc1ccc(Cl)cc1)NS(=O)(=O)c1ccc(F)cc1 23.1%
CCOC(=O)c1c(C)n(C)c2cc(-c3ccc(C)cc3)c(O)cc12 41.5%
COc1ccccc1N1CCN(CCCCCCOc2ccc(F)cc2)CC1 49.6%
COc1ccc(NCc2ccc([N+](=O)[O-])s2)cc1 30.4%
CN(CC(=O)NC(=O)NCc1ccccc1)Cc1cccc(Cl)c1Cl 43.1%
CCn1c(C(=O)N2CCc3ccccc3C2)cc2oc3ccccc3c21 44.5%
CCN1/C(=C/C=C/C=C/c2sc3ccccc3[n+]2CC)Sc2ccccc21 41%
COCCn1c(SCC(=O)NC(=O)NC(C)(C)C)nc2ccccc21 40.6%
Cc1cc(C(C)(C)C)cc(S(=O)(=O)Nc2ccc(O)c(C(=O)O)c2)c1C 27.8%
CC(C)c1nc(SCC(=O)Nc2ccc3c(c2)OCCO3)n[nH]1 24.2%
c1ccc(-c2c(-c3ccccc3)n(Cc3ccco3)c3ncnc(NCCCn4ccnc4)c23)cc1 46.7%
O=C1NC(c2ccccc2)Nc2c1sc(=S)n2-c1ccccc1 (stereo not drawn) 32.5%
CCCCN(Cc1ccccc1)C(=O)C1CCN(Cc2sccc2C)CC1 45.2%
Nc1ccc2c(c1)C/C(=C/c1ccco1)C2=O 21.8%
CCn1c(SCC(=O)Nc2ccc3c(c2)OCO3)nnc1-c1cnccn1 30.1%
C/C(=N\NC(=O)Cc1csc(N2CCOCC2)n1)c1ccccc1 29.2%
Cn1cc(CC(=O)Nc2cccc(C#N)c2)c2ccccc21 34.1%
Cc1ccc(-c2cc(NC(=O)CSc3n[nH]c(N)n3)n(-c3ccccc3)n2)cc1 21.9%
O=C(N/N=C/c1ccc2nccnc2c1)c1ccccc1O 36%
CCNc1ccc(Br)cc(C(=O)/C=C/c2c(Cl)cccc2Cl)c1=O 42.6%
COC1=C(N)C(=O)c2nc(-c3nc(C(=O)O)c(C)c(-c4ccc(OC)c(OC)c4O)c3N)ccc2C1=O 29.4%
O=C(O)CC(Cn1cnnn1)c1ccccc1 (stereo not drawn) 29.3%
NC(=O)C1(N2CCCCC2)CCN(Cc2nc(-c3cccs3)no2)CC1 24.1%
C=CCc1ccc(OCCCOc2ccc(C)cc2OC)c(OC)c1 31.8%
CC(C)NC(=O)c1ccc(COCC(F)(F)F)cc1 36.5%
N=c1ccn(Cc2ccc(Cl)cc2Cl)cc1 38%
COc1cc(NC(C)CCCN)c2ncccc2c1Oc1ccccc1 (stereo not drawn) 29.6%
CCOC(=O)N1CCN(CC(O)COc2ccccc2C(C)(C)C)CC1 (stereo not drawn) 44.2%
CS(=O)(=O)N(Cc1ccccc1)c1ccc(C(=O)Nc2ccc3c(c2)OCO3)cc1 36%
